Measurements taken from PubChem BioAssay (NCATS).
Records with an inconclusive call do not appear. Values without a mark were called inactive. Activity calls are given as the source filed them. The call rests on the fitted dose curve; in most records, active means well fitted curve in the direction sought with a large enough effect; inconclusive means small, poorly fitted or top-dose-only effect, or another doubt; inactive means no such curve, though single readings can be large; an effect the other way counts as inactive or inconclusive.

Legend:
[1] = qHTS of pediatric cancer cell lines to identify multiple opportunities for drug repurposing: Primary screen for BT-12 cells (AID 1347101); further: nearly all actives have a fitted effect of over 25% in size
How it was run: (§1)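 Cells (500-1,000/well) rested 5 h, then received compounds for 48 h; metabolically active cells were measured by CellTiter-Glo luminescence. Final concentrations spanned up to 46 µM (MIPE, 11-point) or 0.59 nM-46 µM (NPC, 8-point) in primary screens, 11-point in follow-ups.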

[2] = qHTS of pediatric cancer cell lines to identify multiple opportunities for drug repurposing: Primary screen for Rh18 cells (AID 1347102); further: nearly all actives have a fitted effect of over 65% in size
How it was run: (§2)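 Cells (500-1,000/well) in growth media were settled 5 h at 37 degrees C, then given compounds for 48 h. Viability was read as CellTiter-Glo luminescence. Primary runs used MIPE at 11 points (0.78 nM-46 µM) and NPC at 8 points (0.59 nM-46 µM); follow-ups used 11 points.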

[3] = qHTS of pediatric cancer cell lines to identify multiple opportunities for drug repurposing: Primary screen for OHS-50 cells (AID 1347103); further: nearly all actives have a fitted effect of over 40% in size
How it was run: as §1

[4] = qHTS of pediatric cancer cell lines to identify multiple opportunities for drug repurposing: Primary screen for RD cells (AID 1347104); further: nearly all actives have a fitted effect of over 55% in size
How it was run: (§3)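 Phenotypic viability qHTS, 48 h compound exposure, CellTiter-Glo luminescence read-out; multi-concentration dosing so that potency and efficacy derive directly from the primary screen's curves.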

[5] = qHTS of pediatric cancer cell lines to identify multiple opportunities for drug repurposing: Primary screen for MG 63 (6-TG R) cells (AID 1347105); further: nearly all actives have a fitted effect of over 50% in size
How it was run: as §3

[6] = qHTS of pediatric cancer cell lines to identify multiple opportunities for drug repurposing: Primary screen for control Hh wild type fibroblast cells (AID 1347106); further: nearly all actives have a fitted effect of over 55% in size;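 on activity change, negative = cytotoxic: a drop in luminescence marks cytotoxicity and a rise apparent proliferation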
How it was run: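 Viability after 48 h compound treatment at 37C, 500-1,000 cells/well, read as ATP luminescence with CellTiter-Glo. Primary screens used 11-point (MIPE, 0.78 nM-46 µM) or 8-point (NPC, 0.59 nM-46 µM) final concentrations; follow-up screens used 11-point dilutions.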

[7] = qHTS of pediatric cancer cell lines to identify multiple opportunities for drug repurposing: Primary screen for Rh30 cells (AID 1347107); further: nearly all actives have a fitted effect of over 75% in size
How it was run: as §2

[8] = qHTS of pediatric cancer cell lines to identify multiple opportunities for drug repurposing: Primary screen for Rh41 cells (AID 1347108); further: nearly all actives have a fitted effect of over 70% in size;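 on activity change, negative = cytotoxic: luminescence drop marks cytotoxic hits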
How it was run: as §3

[9] = qHTS of pediatric cancer cell lines to identify multiple opportunities for drug repurposing: Confirmatory screen for SK-N-MC cells (AID 1347111);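 further: cells exposed to compound for 48 h before the readout; nearly all actives have a fitted effect of over 70% in size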
How it was run: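 Metabolically active cells were quantified by ATP-dependent luminescence (CellTiter-Glo, 15 min at room temperature) following 48 h treatment. Cells had been plated at 500-1,000 per well and settled for 5 h beforehand.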

[10] = qHTS of pediatric cancer cell lines to identify multiple opportunities for drug repurposing: Confirmatory screen for BT-12 cells (AID 1347112); further: nearly all actives have a fitted effect of over 55% in size
How it was run: as §2

[11] = qHTS of pediatric cancer cell lines to identify multiple opportunities for drug repurposing: Confirmatory screen for LAN-5 cells (AID 1347113); further: nearly all actives have a fitted effect of over 65% in size
How it was run: as §2

[12] = qHTS of pediatric cancer cell lines to identify multiple opportunities for drug repurposing: Confirmatory screen for SJ-GBM2 cells (AID 1347116); further: nearly all actives have a fitted effect of over 60% in size
How it was run: (§4)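 Viability measured as metabolically active cells via CellTiter-Glo luminescence following 48 hours of compound exposure, 11-point dilutions in confirmatory testing. 500-1,000 cells/well plated 5 hours before dosing; controls were DMSO and 2.3 µM bortezomib.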

[13] = qHTS of pediatric cancer cell lines to identify multiple opportunities for drug repurposing: Confirmatory screen for BT-37 cells (AID 1347117); conditions: BT-37 pediatric cancer cells, viability; activity change, negative = cytotoxic: at 45.9 µM (top of the series); further: nearly all actives have a fitted effect of over 55% in size
How it was run: as §2

[14] = qHTS of pediatric cancer cell lines to identify multiple opportunities for drug repurposing: Confirmatory screen for TC32 cells (AID 1347118);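 further: cells exposed to compound for 48 h before the read; nearly all actives have a fitted effect of over 65% in size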
How it was run: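 Luminescent ATP read-out (CellTiter-Glo) of metabolically active TC32 cells after 48 h exposure. Concentration-response curves came from 11-point (MIPE, 0.78 nM–46 µM) or 8-point (NPC, 0.59 nM–46 µM) primary titrations; follow-up used 11 points.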

[15] = qHTS of pediatric cancer cell lines to identify multiple opportunities for drug repurposing: Confirmatory screen for MG 63 (6-TG R) cells (AID 1347119); further: nearly all actives have a fitted effect of over 55% in size
How it was run: as §2

[16] = qHTS of pediatric cancer cell lines to identify multiple opportunities for drug repurposing: Confirmatory screen for NB1643 cells (AID 1347109); further: nearly all actives have a fitted effect of over 45% in size
How it was run: as §2

[17] = qHTS of pediatric cancer cell lines to identify multiple opportunities for drug repurposing: Confirmatory screen for A673 cells (AID 1347110);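 further: cells exposed to compound for 48 h before the viability read; nearly all actives have a fitted effect of over 65% in size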
How it was run: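 Concentration-response curves came straight from titrations: 11 points (0.78 nM to 46 µM) for MIPE and several concentrations (0.59 nM to 46 µM) for NPC in primary, 11 points in follow-up. Readout: ATP luminescence at 48 h.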

[18] = qHTS of pediatric cancer cell lines to identify multiple opportunities for drug repurposing: Confirmatory screen for NB-EBc1 cells (AID 1347115);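 further: cells exposed to compound for 48 h before the viability read; nearly all actives have a fitted effect of over 45% in size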
How it was run: as §2

[19] = qHTS of pediatric cancer cell lines to identify multiple opportunities for drug repurposing: Confirmatory screen for control Hh wild type fibroblast cells (AID 1347121); further: nearly all actives have a fitted effect of over 70% in size
How it was run: as §2

[20] = qHTS of pediatric cancer cell lines to identify multiple opportunities for drug repurposing: Confirmatory screen for DAOY cells (AID 1347114); further: nearly all actives have a fitted effect of over 65% in size
How it was run: as §4
Potency means the concentration at half of the fitted maximal effect.

Structure (SMILES): NC[C@H]1O[C@H](O[C@H]2[C@@H](O)[C@@H](O[C@H]3O[C@H](CO)[C@@H](O)[C@H](N)[C@@H]3O)[C@H](N)C[C@@H]2N)[C@H](N)C[C@H]1O
- Potency [1]: inactive
- Potency [2]: inactive
- Potency [3]: inactive
- Potency [4]: inactive
- Potency [5]: inactive
- Potency [6]: inactive
- Potency [7]: inactive
- Potency [8]: inactive

Structure (SMILES): Oc1cc(-c2nc(-c3ccccc3)[nH]c2-c2ccncc2)ccc1Cl
- Potency [1]: 6110 nM (active)
- Potency [2]: 13200 nM (active)
- Potency [3]: 24300 nM (active)
- Potency [4]: 2090 nM (active)
- Potency [5]: 11800 nM (active)
- Potency [6]: inactive
- Potency [9]: 3690 nM (active)
- Potency [10]: 2330 nM (active)
- Potency [11]: 6570 nM (active)
- Potency [12]: 7370 nM (active)
- Potency [13]: 2610 nM (active)
- Potency [14]: 7370 nM (active)
- Potency [15]: inactive

Structure (SMILES): CON=C(C(=O)N[C@@H]1C(=O)N2C(C(=O)O)=C(CSC(=O)c3ccco3)CS[C@H]12)c1csc(N)n1
- Potency [1]: inactive
- Potency [2]: inactive
- Potency [3]: inactive
- Potency [4]: inactive
- Potency [5]: inactive
- Potency [7]: inactive

Structure (SMILES): C=C1C(=CC=C2CCC[C@]3(C)[C@@H]([C@H](C)CCCC(C)(C)O)CC[C@@H]23)C[C@@H](O)C[C@@H]1O
- Potency [1]: 6850 nM (active)
- Potency [2]: 5260 nM (active)
- Potency [3]: 7690 nM (active)
- Potency [4]: 9350 nM (active)
- Potency [5]: 11800 nM (active)
- Potency [6]: inactive
- Potency [8]: 5900 nM (active)
- Potency [16]: inactive
- Potency [17]: inactive
- Potency [11]: inactive
- Potency [18]: 2610 nM (active)
- Potency [12]: inactive
- Potency [13]: inactive
- Potency [19]: inactive

Structure (SMILES): CC(=O)O[C@H]1C[C@@H]2CC[C@H]3[C@H]4C[C@H]([N+]5(C)CCCCC5)[C@@H](OC(C)=O)[C@@]4(C)CC[C@@H]3[C@@]2(C)C[C@H]1N1CCCCC1
- Potency [1]: inactive
- Potency [2]: inactive
- Potency [3]: inactive
- Potency [4]: inactive
- Potency [5]: inactive
- Potency [6]: inactive
- Potency [9]: 3290 nM (active)
- Potency [10]: 7370 nM (active)
- Potency [11]: 4140 nM (active)
- Potency [12]: 14700 nM (active)
- Potency [13]: 3290 nM (active)
- Potency [14]: 2330 nM (active)
- Potency [15]: inactive

Structure (SMILES): O=C(NNC(=O)c1ccc(CNS(=O)(=O)c2ccc(F)c(Cl)c2)cc1)c1ccccc1
- Potency [1]: inactive
- Potency [2]: inactive
- Potency [3]: inactive
- Potency [4]: inactive
- Potency [5]: inactive
- Potency [6]: inactive
- Potency [7]: inactive
- Potency [8]: inactive

Structure (SMILES): CN[C@H]1[C@@H](O)[C@@H]2O[C@@H]3O[C@H](C)CC(=O)[C@]3(O)O[C@@H]2[C@@H](NC)[C@H]1O
- Potency [1]: 1090 nM (active)
- Potency [2]: 1180 nM (active)
- Potency [3]: 432 nM (active)
- Potency [4]: 590 nM (active)
- Potency [5]: 9350 nM (active)
- Potency [6]: 3720 nM (active)
- Potency [7]: 296 nM (active)
- Potency [8]: 1180 nM (active)
- Potency [16]: inactive
- Potency [17]: inactive
- Potency [11]: inactive
- Potency [20]: inactive
- Potency [18]: inactive
- Potency [12]: inactive
- Potency [13]: inactive
- Potency [19]: inactive

Structure (SMILES): O=C(CCCCCCC(=O)Nc1cccnc1)NO
- Potency [1]: 10900 nM (active)
- Potency [2]: 4690 nM (active)
- Potency [3]: 4320 nM (active)
- Potency [4]: 16600 nM (active)
- Potency [5]: 18700 nM (active)
- Potency [7]: 18700 nM (active)
- Potency [8]: 11800 nM (active)

Structure (SMILES): NC(=O)c1ncn([C@@H]2O[C@H](CO)[C@@H](O)[C@@H]2O)c1N
- Potency [1]: inactive
- Potency [2]: inactive
- Potency [3]: inactive
- Potency [4]: inactive
- Potency [5]: inactive
- Potency [7]: inactive
- Potency [8]: inactive

Structure (SMILES): N#CNC(=NCCCCCCOc1ccc(Cl)cc1)Nc1ccncc1
- Potency [1]: 544 nM (active)
- Potency [2]: 18.7 nM (active)
- Potency [3]: 21700 nM (active)
- Potency [4]: 5.9 nM (active)
- Potency [5]: 14800 nM (active)
- Potency [6]: inactive
- Potency [8]: 5.9 nM (active)
- Potency [16]: 14.7 nM (active)
- Potency [17]: 11.7 nM (active)
- Potency [9]: 14.7 nM (active)
- Potency [11]: 11.7 nM (active)
- Potency [20]: 165 nM (active)
- Potency [18]: 41.4 nM (active)
- Potency [12]: 41.4 nM (active)
- Potency [13]: 18.5 nM (active)
- Potency [14]: 4.1 nM (active)

Structure (SMILES): CC(C)(O)Cn1c(NC(=O)c2ccc(-c3cn[nH]c3)s2)nc2cc(CN3CCOCC3)ccc21
- Potency [1]: 3430 nM (active)
- Potency [2]: 1870 nM (active)
- Potency [3]: 1220 nM (active)
- Potency [4]: 1870 nM (active)
- Potency [5]: 3720 nM (active)
- Potency [6]: 6620 nM (active)
- Potency [7]: inactive
- Potency [8]: 1180 nM (active)
- Potency [16]: 329 nM (active)
- Potency [17]: 1170 nM (active)
- Potency [9]: 1310 nM (active)
- Potency [10]: 1040 nM (active)
- Potency [11]: 1040 nM (active)
- Potency [20]: 2610 nM (active)
- Potency [18]: 1040 nM (active)
- Potency [12]: 1170 nM (active)
- Potency [13]: 737 nM (active)
- Potency [14]: 1310 nM (active)
- Potency [15]: 1170 nM (active)
- Potency [19]: 5220 nM (active)

Structure (SMILES): C=CC(=O)Nc1cccc(Nc2nc(NC3CCC(N(C)C)CC3)nc3c2ncn3C(C)C)c1 (stereo unspecified)
- Potency [1]: 38.5 nM (active)
- Potency [2]: 418 nM (active)
- Potency [3]: 38.5 nM (active)
- Potency [4]: 83.3 nM (active)
- Potency [5]: 469 nM (active)
- Potency [6]: 2350 nM (active)
- Potency [7]: inactive
- Potency [16]: 414 nM (active)
- Potency [17]: 737 nM (active)
- Potency [9]: 2610 nM (active)
- Potency [11]: 827 nM (active)
- Potency [20]: 3290 nM (active)
- Potency [18]: 7370 nM (active)
- Potency [12]: 4650 nM (active)
- Potency [13]: 827 nM (active)
- Potency [14]: 657 nM (active)
- Potency [15]: 3690 nM (active)
- Potency [19]: inactive
